# Test results reported in PubChem BioAssay (NCATS).
# Where “and” joins values, the source holds several entries; their conditions need not be identical. Equal entries are not always repeated. Records with an inconclusive call do not appear. Calls of active or inactive are those of the source. Unless noted, the call rests on the fitted dose curve; in most records, active means well fitted curve in the direction sought with a large enough effect; inconclusive means small, poorly fitted or top-dose-only effect, or another doubt; inactive means no such curve, though single readings can be large; an effect the other way counts as inactive or inconclusive.
# How the values were obtained:
# [1] = qHTS Assay for Lipid Storage Modulators (AID 1519; calls by dose curve; on activity change, negative = inhibition: on the % scale 0 is the no-effect control and ±100 the full control effect); conditions: Drosophila S3 cells, BODIPY lipid droplet/cell ratio, laser cytometry, cells loaded with oleic acid
# Procedure, shortened: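 Cells seeded at 5,000 per well were treated with compounds over a concentration series and loaded with oleic acid (400 uM, as added). Lipid droplet fluorescence (488 nm excitation, 500-530 nm channel) was read by laser-scanning cytometry and normalized to 20 uM Triacsin C.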
# [2] = molecular target: DNA repair nuclease/redox regulator APEX1 (Homo sapiens) (UniProt P27695); assay: qHTS Validation Assay for Inhibitors of the Human Apurinic/apyrimidinic Endonuclease 1 (APE1) (AID 1705;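 further: TAMRA fluorescence gain over two minutes as APE1 cuts a quenched THF abasic duplex; on the % scale 0 is the no-effect control and ±100 the full control effect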); conditions: purified APE1 endonuclease activity, fluorescence, titration; series mostly up to 57.1 µM
# Procedure, shortened: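 Human APE1 was preincubated with compound for 15 min at room temperature, then 50 nM (final) THF-abasic double-stranded DNA substrate bearing 5'-TAMRA and 3'-BHQ-2 was added. Incision-driven fluorescence rise (ex 525/em 598 nm) was read kinetically.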
# [3] = Counterscreen for APE1 Inhibitors: Fluorescent Dye Displacement Validation Assay (AID 1707); conditions: fluorescent dye displacement from DNA; series mostly up to 57.1 µM;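 further: plate controls were ThO with dsDNA and no compound for no effect and ThO without dsDNA for full effect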
# Procedure, shortened: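 Compounds are scored by their ability to displace Thiazole Orange (250 nM) from a 50 nM TAMRA-tagged duplex bearing a tetrahydrofuran abasic site. Buffer is 50 mM Tris-HCl pH7.5, 50mM NaCl, 2 mM MgCl2, 0.01% Tween-20.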
# [4] = molecular target: Endonuclease 4 (Escherichia coli (strain K12)) (UniProt P0A6C1); assay: Counterscreen for APE1 Inhibitors: qHTS Validation Assay for Inhibitors of Endonuclease IV (AID 1708); further: on the % scale 0 is the no-effect control and ±100 the full control effect; conditions: E. coli endonuclease IV, DNA cleavage fluorescence; series mostly up to 57.1 µM
# Procedure, shortened: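 Enzymatic AP-site incision assay using a double-stranded THF substrate labelled with TAMRA and BHQ-2; released fluorescence signals activity. Enzyme 2 nM, substrate 50 nM, 15 min compound preincubation.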
# [5] = qHTS for differential inhibitors of proliferation of Plasmodium falciparum line 7G8 (AID 1815); conditions: Plasmodium falciparum 7G8 proliferation inhibition; series mostly up to 28.7 µM;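 further: parasite growth measured after three days of incubation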; further: potency means the concentration at half of the fitted maximal effect;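 on activity change, negative = inhibition: plate controls were vehicle wells for no effect and reference inhibitor wells for full effect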
# [6] = qHTS for differential inhibitors of proliferation of Plasmodium falciparum line GB4 (AID 1816); conditions: Potency: Plasmodium falciparum GB4 proliferation inhibition; series mostly up to 28.7 µM;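 further: parasite growth measured after 72 h incubation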; further: potency means the concentration at half of the fitted maximal effect;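 on activity change, negative = inhibition: 0% = vehicle DMSO and -100% = reference inhibitor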
# [7] = qHTS for differential inhibitors of proliferation of Plasmodium falciparum line 3D7 (AID 1876); further: potency means the concentration at half of the fitted maximal effect; conditions: P. falciparum 3D7 proliferation inhibition; series mostly up to 28.7 µM
# [8] = qHTS for differential inhibitors of proliferation of Plasmodium falciparum line D10 (AID 1877); conditions: series mostly up to 28.7 µM;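 further: parasites grown with compound for 72 h before DNA staining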; further: potency means the concentration at half of the fitted maximal effect;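 on activity change, negative = inhibition: plate controls were vehicle wells for no effect and reference inhibitor wells for full effect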
# [9] = molecular target: Alpha-galactosidase A (Homo sapiens) (UniProt P06280); assay: Counterscreen for Glucocerebrosidase Inhibitors: qHTS Assay for Human alpha-Galactosidase at pH 4.5 (AID 992); conditions: purified enzyme, fluorogenic substrate; series mostly up to 76.9 µM; further: 0% is about no effect
# Procedure, shortened: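 Quantitative HTS: compounds tested from 0.7 nM up to 77 uM against 2 nM enzyme with 80 uM 4-MU alpha-D-galactopyranoside. The 20 min room-temperature reaction is stopped with 1M NaOH/1M glycine, pH 10.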
# [10] = molecular target: alpha-glucosidase (Oryza sativa, rice) (UniProt Q653V4); assay: Counterscreen for Glucocerebrosidase Inhibitors: qHTS Assay for Rice alpha-Glucosidase at pH 5.0 (AID 997); conditions: rice alpha-glucosidase enzyme activity; series mostly up to 76.9 µM;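 further: 0% = full activity with enzyme and -100% = basal without enzyme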
# Procedure, shortened: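 Rice alpha-glucosidase (4 nM final) with 400 uM 4-methylumbelliferyl-alpha-D-glucopyranoside in citrate buffer pH 5.0, 20 min at room temperature, stopped at pH 10; fluorescence 365/440 nm, compounds 0.7 nM–77 uM, AC50 from Hill fits.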
# [11] = Cell Viability - LYMP2-016 (AID 984); conditions: LYMP2-016 lymphoblastoid cell viability, qHTS; series mostly up to 92.2 µM; further: on the % scale 0 is the no-effect control and ±100 the full control effect; nearly all actives have a fitted effect of over 55% in size
# Procedure, shortened: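 Human lymphoblastoid cells (LYMP2-016), 2500/well in complete medium, preincubated 5 hr at 37 C, then compound-treated 24 hr at 37 C. Intracellular ATP read by CellTiter-Glo luminescence after 30 min at room temperature; AC50 from Hill-equation concentration-response fits.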
# [12] = Cell Viability - LYMP2-018 (AID 985); conditions: LYMP2-018 lymphoblastoid cells, viability (qHTS); series mostly up to 92.2 µM;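 further: compound exposure lasted 24 hr at 37 °C; plate controls were DMSO only for no effect and tetraoctylammonium bromide at 92 µM for full effect; nearly all actives have a fitted effect of over 50% in size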
# Procedure, shortened: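 Human lymphoblastoid cells (2500/well) were pre-incubated 5 hr at 37 C, then exposed to compounds for 24 hr at 37 C in complete medium. Viability was read as intracellular ATP by CellTiter-Glo luminescence; AC50 values came from Hill-equation fits.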
# [13] = Cell Viability - LYMP2-026 (AID 989); conditions: LYMP2-026 lymphoblastoid cell viability, qHTS; series mostly up to 92.2 µM; further: on the % scale 0 is the no-effect control and ±100 the full control effect; nearly all actives have a fitted effect of over 50% in size
# Procedure, shortened: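 Human lymphoblastoid cells (2500/well) in complete medium were preincubated 5 hr at 37 C, then exposed to compounds for 24 hr at 37 C. Cellular ATP was read by CellTiter-Glo luminescence; AC50 from Hill-equation fits of concentration-response data.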
# [14] = Cell Viability - LYMP1-002 - Assay at 24 hr (AID 993); conditions: LYMP1-002 lymphoblastoid cells viability; series mostly up to 92.2 µM; further: on the % scale 0 is the no-effect control and ±100 the full control effect
# Procedure, shortened: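 Human lymphoblastoid LYMP1-002 cells, 2500/well in complete medium, were treated with compounds for 24 h at 37 C; intracellular ATP was read by CellTiter-Glo luminescence. AC50 values came from Hill-equation fits of qHTS concentration-response data.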
# [15] = Cell Viability - LYMP1-002 - Assay at 40 hr (AID 994); conditions: LYMP1-002 lymphoblastoid cell viability; series mostly up to 92.2 µM;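 further: 0% = DMSO only and full inhibition = 92 µM tetraoctylammonium bromide; nearly all actives have a fitted effect of over 60% in size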
# Procedure, shortened: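 Human lymphoblastoid cells, 2500/well in complete medium, were preincubated 5 hr at 37 C, then exposed to compounds for 40 hr at 37 C. Intracellular ATP was read by CellTiter-Glo luminescence after 30 min at room temperature; AC50 from Hill-equation fits.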
# [16] = measured here: cell count channel max response
# [17] = measured here: lipid channel max response
# Sequence of DNA repair nuclease/redox regulator APEX1 (Homo sapiens) (P27695 whole entry, looked up): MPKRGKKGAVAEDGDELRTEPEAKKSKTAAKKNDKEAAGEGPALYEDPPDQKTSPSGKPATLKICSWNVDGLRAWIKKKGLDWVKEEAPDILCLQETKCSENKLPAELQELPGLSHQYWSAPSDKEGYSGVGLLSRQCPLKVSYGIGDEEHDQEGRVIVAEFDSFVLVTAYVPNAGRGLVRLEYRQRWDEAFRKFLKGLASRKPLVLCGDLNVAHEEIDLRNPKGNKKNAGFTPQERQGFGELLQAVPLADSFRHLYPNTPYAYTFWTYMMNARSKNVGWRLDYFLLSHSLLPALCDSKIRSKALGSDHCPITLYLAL
# Sequence of Alpha-galactosidase A (Homo sapiens) (P06280 whole entry, looked up): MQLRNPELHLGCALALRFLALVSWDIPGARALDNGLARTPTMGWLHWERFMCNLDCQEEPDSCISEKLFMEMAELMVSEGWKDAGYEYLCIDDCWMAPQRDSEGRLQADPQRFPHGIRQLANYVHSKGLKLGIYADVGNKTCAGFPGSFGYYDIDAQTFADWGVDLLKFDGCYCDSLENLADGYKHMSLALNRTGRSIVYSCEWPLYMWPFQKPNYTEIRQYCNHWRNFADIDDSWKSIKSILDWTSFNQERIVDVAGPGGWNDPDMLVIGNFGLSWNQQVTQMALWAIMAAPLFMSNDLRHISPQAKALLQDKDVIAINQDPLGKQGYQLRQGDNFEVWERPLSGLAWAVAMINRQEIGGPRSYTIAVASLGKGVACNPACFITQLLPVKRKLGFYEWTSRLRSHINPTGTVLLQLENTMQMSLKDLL
smiles,measurement,setting,value
C[C@H]1O[C@@H](n2cc(F)c(=O)[nH]c2=O)[C@H](O)[C@@H]1O,"activity change, negative = inhibition",[1]; at 57.5 µM (top of the series),-0.32% (inactive)
same,max response,[1]; [16],40.7%
same,max response,[1]; [17],39.7%
same,Potency,[2],inactive
same,Potency,[3],inactive
same,Potency,[4],inactive
same,Potency,[5],inactive
same,Potency,[6],inactive
same,Potency,[7],inactive
same,Potency,[8],inactive
CN(C)CCCN1c2ccccc2Sc2ccc(Cl)cc21,outcome,[9],inactive
same,outcome,[10],inactive
same,"activity change, negative = inhibition",[1]; at 25.7 µM (top of the series),-3.35% (inactive)
same,"activity change, negative = inhibition",[1]; at 57.5 µM (top of the series),10.9% (inactive)
same,max response,[1]; [16],-15.1% and 7.95%
same,max response,[1]; [17],-17.6% and 24.6%
same,Potency,[2],inactive
same,Potency,[3],inactive
same,Potency,[5],4.47 µM (active)
same,Potency,[6],11.2 µM (active)
same,Potency,[7],4.47 µM (active)
same,Potency,[8],12.6 µM (active)
Nc1ccc(S(=O)(=O)Nc2nccs2)cc1,Potency,[11],inactive
same,Potency,[12],inactive
same,Potency,[13],inactive
same,Potency,[14],inactive
same,Potency,[15],inactive
same,"activity change, negative = inhibition",[1]; at 25.7 µM (top of the series),0.978% (inactive)
same,"activity change, negative = inhibition",[1]; at 57.5 µM (top of the series),7.82% (inactive)
same,max response,[1]; [16],0.0037% and 29.7%
same,max response,[1]; [17],1.28% and 42.1%
NS(=O)(=O)c1cc2c(cc1C(F)(F)F)NC(Cc1ccccc1)NS2(=O)=O (stereo not given),"activity change, negative = inhibition",[1]; at 57.5 µM (top of the series),2.56% (inactive)
same,max response,[1]; [16],6.37%
same,max response,[1]; [17],10.5%
CCn1cc(C(=O)O)c(=O)c2cnc(N3CCNCC3)nc21,"activity change, negative = inhibition",[1]; at 25.7 µM (top of the series),-2.05% (inactive)
same,"activity change, negative = inhibition",[1]; at 57.5 µM (top of the series),0.203% (inactive)
same,max response,[1]; [16],0.27% and 20.9%
same,max response,[1]; [17],-1.56% and 23.6%
c1ccc(CN(CC2=NCCN2)c2ccccc2)cc1,"activity change, negative = inhibition",[1]; at 25.7 µM (top of the series),-2.49% (inactive)
same,"activity change, negative = inhibition",[1]; at 57.5 µM (top of the series),-1.31% (inactive)
same,max response,[1]; [16],2.23% and 6.19%
same,max response,[1]; [17],-3.05% and 6.55%
O=C(O)c1ccccc1O,"activity change, negative = inhibition",[1]; at 57.5 µM (top of the series),9.55% (inactive)
same,max response,[1]; [16],11.4%
same,max response,[1]; [17],27.4%
OCCN1CCN(CCCN2c3ccccc3Sc3ccc(Cl)cc32)CC1,outcome,[9],inactive
same,outcome,[10],inactive
same,"activity change, negative = inhibition",[1]; at 25.7 µM (top of the series),-1.31% (inactive)
same,"activity change, negative = inhibition",[1]; at 57.5 µM (top of the series),2.76% (inactive)
same,max response,[1]; [16],-14.4% and -12.4%
same,max response,[1]; [17],-12.9% and -6.81%
same,Potency,[2],inactive
same,Potency,[3],inactive
same,Potency,[5],3.55 µM (active)
same,Potency,[6],4.47 µM (active)
same,Potency,[7],2.82 µM (active)
same,Potency,[8],8.91 µM (active)
OC[C@H]1O[C@@H](O[C@@H]2[C@@H](CO)O[C@](O)(CO)[C@H]2O)[C@H](O)[C@@H](O)[C@H]1O,"activity change, negative = inhibition",[1]; at 57.5 µM (top of the series),-5.86% (inactive)
same,max response,[1]; [16],-20.2%
same,max response,[1]; [17],-24.3%
C#CCN(C)Cc1ccccc1,outcome,[9],inactive
same,outcome,[10],inactive
same,"activity change, negative = inhibition",[1]; at 25.7 µM (top of the series),-2.03% (inactive)
same,max response,[1]; [16],-10.9%
same,max response,[1]; [17],-13.8%
same,Potency,[2],inactive
same,Potency,[3],inactive
same,Potency,[4],inactive
same,Potency,[5],inactive
same,Potency,[6],inactive
same,Potency,[7],inactive
same,Potency,[8],inactive
CCOc1ccc2ccccc2c1C(=O)N[C@@H]1C(=O)N2[C@@H]1SC(C)(C)[C@@H]2C(=O)O,"activity change, negative = inhibition",[1]; at 25.7 µM (top of the series),-0.855% (inactive)
same,max response,[1]; [16],-15.7%
same,max response,[1]; [17],-15.1%
